Source: PubChem
This is a sample that favours compounds with a hit; in the whole collection about 3.8% have one here.
IDH1 R132H inh: human IDH1 R132H inhibition; O75874; IDH1-R132H enzyme, NADPH consumption, diaphorase/resazurin fluorescence; Potency, µM (highest dose often 76.6 µM), usual class: inhibitors; 390,000 compounds, 0.093% hits; also: nearly all actives have a fitted effect of over 65% in size
Target sequence (O75874 whole entry R132H, stated change not applied): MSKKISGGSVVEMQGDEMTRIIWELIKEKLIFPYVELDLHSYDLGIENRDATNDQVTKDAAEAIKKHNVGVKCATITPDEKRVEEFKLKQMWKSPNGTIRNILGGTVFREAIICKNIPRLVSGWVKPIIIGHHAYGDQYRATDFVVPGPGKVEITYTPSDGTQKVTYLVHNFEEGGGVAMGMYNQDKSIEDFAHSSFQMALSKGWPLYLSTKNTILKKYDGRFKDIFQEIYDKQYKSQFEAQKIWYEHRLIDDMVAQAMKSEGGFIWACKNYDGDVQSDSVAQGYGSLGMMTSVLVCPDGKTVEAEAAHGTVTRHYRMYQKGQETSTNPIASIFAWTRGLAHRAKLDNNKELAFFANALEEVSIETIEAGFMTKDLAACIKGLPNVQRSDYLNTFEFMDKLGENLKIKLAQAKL
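IDH1-R132H (0.5 ug/mL dispensed) in pH 7.5 Tris buffer was preincubated 30 min with compound, then given a substrate mix of 0.016 mM NADPH and 2 mM alpha-KG for 80 min at room temperature; remaining NADPH was read by diaphorase/resazurin fluorescence.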
Nrf2 inh: blocks Nrf2 signaling. A549 ARE-Fluc reporter, luciferase luminescence, 18-24 h. 360,000 compounds, 2.1% hits. Potency, µM (top dose mostly 46 µM), usual class: inhibitors; also: nearly all actives have a fitted effect of over 60% in size
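A549 ARE_Fluc cells (5000/well, 5% FBS OPTI-MEM) pre-incubated 2 h, then treated with compounds 18-24 h at 37C/5% CO2 in concentration-response. CellTiter-Fluor viability read first; BugLite luciferase luminescence after 15 min at room temperature gives Nrf2 activity.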
A549 viability: counter-screen for Nrf2 inhibitors: cytotoxicity in A549 cells; A549 ARE-Fluc cells, CellTiter-Fluor viability, 18-24 h; Potency, µM (highest dose often 46 µM), usual class: inhibitors; 390,000 compounds, 0.16% hits
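A549 ARE-Fluc cells in 5% FBS OPTI-MEM, 5000 cells/well, rested 2 h then exposed to compounds in concentration-response for 18-24 h at 37 °C. Viability by CellTiter-Fluor fluorescence (Ex 405/Em 525) after 30 min; luciferase luminescence (BugLite, 15 min, RT) read afterwards.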
Nrf2 ARE act: activates Nrf2 signaling. AID 624171. AREc32 ARE-luciferase reporter (MCF7-derived line), luminescence, 24 h. Potency, µM (highest dose often 46.1 µM), actives largely listed as activators. 410,000 compounds, 0.31% hits; also: nearly all actives have a fitted effect of over 65% in size
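Luciferase luminescence (Steady-Glo, 30 min at room temperature) served as the read-out of ARE activation in AREc32 cells treated with compounds for 24 hr at 37 deg C.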
ELG1 repair inh: inhibitors of ELG1-dependent DNA repair in HEK293T cells. HEK293T ELG1-luciferase reporter, luminescence, 16 h; DNA damage induced by 5-fluorouridine. Potency, µM (highest dose often 46.1 µM), usual class: inhibitors. 330,000 compounds, 2.3% hits; also: nearly all actives have a fitted effect of over 55% in size
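5-Fluorouridine DNA damage + compound/DMSO, 2,000 cells/well, 16 h, 37 °C/5% CO2. ONE-Glo, 30 min RT, luminescence. Readout = decrease in reporter signal.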
Of the large screens only hits and unclear results are named; the others gave an inactive call. Calls follow the shape of the dose curve; as a rule, active = well fitted curve in the direction sought with a large enough effect; inconclusive = small, poorly fitted or top-dose-only effect, or another doubt; inactive = no such curve, though single readings can be large; an effect the other way counts as inactive or inconclusive.

O=C1c2ccccc2C(=O)N1CCCCSc1nc2ccccc2c(=O)n1CCCN1CCOCC1	ELG1 repair inh 21µM
c1ccc2c(c1)Nc1cc3ccccc3cc1S2	Nrf2 inh inconclusive, ELG1 repair inh inconclusive
COc1ccccc1N1CCN(c2ncnc3sc(C(=O)NCC4CCCO4)c(C)c23)CC1 (stereo not drawn)	ELG1 repair inh 9.2µM
CN(C)c1cccc(C(=O)OCCNC(=O)c2cccc(S(=O)(=O)N3CCOCC3)c2)c1	ELG1 repair inh 7.3µM
S=C(NCc1ccco1)Nc1ccccc1Cl	none
CCn1nc(C(=O)NCC(c2cccs2)N2CCOCC2)c2ccccc2c1=O (stereo not drawn)	none
CCn1cc(C(=O)NN)c(=O)c2cc(F)c(N3CCN(C)CC3)cc21	none
CC(C)n1c(-c2ccco2)csc1=Nc1cccnc1	Nrf2 inh 13µM, ELG1 repair inh inconclusive
Oc1cccc2ccc(/C=C/c3cccs3)nc12	Nrf2 ARE act 3.2µM, ELG1 repair inh inconclusive (no result: Nrf2 inh)
COc1ccc(C(=O)Nc2cccc(C(=O)OCc3cc(=O)n4nc(C5CC5)sc4n3)c2)cc1	none (no result: Nrf2 inh, ELG1 repair inh)
CCC[n+]1c2ccccc2cc2ccccc21	ELG1 repair inh 23.1µM
COc1cc(/C=C/C(=O)OCC(=O)N2c3ccccc3NC(=O)C2(C)C)cc(OC)c1OC	Nrf2 inh inconclusive, ELG1 repair inh 10µM
Oc1ccc(CCc2ccccc2F)c2cccnc12	Nrf2 inh inconclusive (no result: IDH1 R132H inh, Nrf2 ARE act, ELG1 repair inh)
N#Cc1c2c(c(Nc3ccccc3)n3c1nc1ccccc13)CCC2	none
CCOc1ccccc1NC(=O)c1ccc(F)c(S(=O)(=O)N2CCC3(CC2)OCCO3)c1	ELG1 repair inh 21µM
CCOc1ccc(C(=O)NCc2ccc3c(c2)CCN3C(=O)c2ccc(C)cc2)cc1OCC	none (no result: Nrf2 inh, ELG1 repair inh)
C=CCNC(=O)/C(C#N)=C/c1c(N2CCN(c3cccc(Cl)c3)CC2)nc2c(C)cccn2c1=O	none
Cc1ccc(Nc2nc(-c3sc(NC(=O)c4ccco4)nc3C)cs2)cc1	Nrf2 inh inconclusive, ELG1 repair inh 10µM
O=S(=O)(c1ccc2nc(Cl)c(Cl)nc2c1)N1CCN(S(=O)(=O)c2c(F)cccc2F)CC1	none (no result: IDH1 R132H inh, Nrf2 ARE act, ELG1 repair inh)
O=C(CN(c1ccc2c(c1)OCCO2)S(=O)(=O)c1ccccc1)NCc1ccc(Cl)cc1	ELG1 repair inh 26µM
COc1ccc(NC(=O)c2c(-c3ccccc3Cl)noc2C)c(OC)c1	ELG1 repair inh 18µM
CCCC1OC2C[C@@H]3[C@H]4CCC5=CC(=O)C=C[C@]5(C)[C@H]4C(O)C[C@]3(C)[C@]2(C(=O)CO)O1 (stereo partly drawn)	Nrf2 inh inconclusive (no result: IDH1 R132H inh, Nrf2 ARE act, ELG1 repair inh)
CCCCCCn1cnc2c(c1=O)c1nc3ccccc3nc1n2/N=C/c1ccco1	ELG1 repair inh 14.6µM
CCOC(=O)C1CCN(C(=O)c2oc3ccc(S(=O)(=O)N4CC(C)CC(C)C4)cc3c2C)CC1 (stereo not drawn)	Nrf2 inh 18µM, A549 viability inconclusive, ELG1 repair inh 10µM
O=C(c1ccc2c(=O)n(Cc3ccccc3Cl)c(=S)[nH]c2c1)N1CCCC1	none
O=C(CSc1nc2ccccc2s1)N/N=C/c1ccc(C(=O)O)cc1	Nrf2 inh inconclusive
COc1cc(NC(=O)c2ccc(S(=O)(=O)N(C)c3ccccc3)cc2)cc(OC)c1	Nrf2 inh inconclusive, ELG1 repair inh 23µM
COc1ccc(CCNc2ncnc3cc(OC)c(OC)cc23)cc1OC	Nrf2 inh 21µM, ELG1 repair inh 8.2µM
CCOC(=O)N1CCN(CCC(=O)Nc2cccc(F)c2)CC1	none (no result: ELG1 repair inh)
CCc1ccc(-c2nc(NC(=O)c3ccc(OCC(=O)Nc4ccc(F)cc4)c(OC)c3)sc2C)cc1	ELG1 repair inh inconclusive
O=C(Nc1ccc(-n2cccn2)cc1)C1CCCCN1Cc1cccc2c1OCO2 (stereo not drawn)	ELG1 repair inh 8.2µM
COc1cc(OC)c(C#N)c(S(=O)(=O)Cc2ccccc2)c1	none
Oc1cccc2ccc(/C=C/c3ccccc3Br)nc12	Nrf2 ARE act 10µM, ELG1 repair inh inconclusive
Cc1ccccc1NS(=O)(=O)c1ccc(C(=O)NCC(C)(C)N2CCOCC2)cc1	Nrf2 inh 10µM
Cc1cc(C)cc(N(CC(=O)NC2CCCCC2)C(=O)CCCC(=O)Nc2ccccn2)c1	Nrf2 inh 21µM, A549 viability inconclusive
COc1ccccc1CNC(=O)c1oc2ccc(S(=O)(=O)N3CCCC3)cc2c1C	ELG1 repair inh inconclusive (no result: Nrf2 inh)
COc1ccc(C2C=C(c3ccc(Br)cc3)Nc3nnnn32)c(OC)c1 (stereo not drawn)	Nrf2 inh 15µM (no result: ELG1 repair inh)
O=C(Nc1cc(C(F)(F)F)ccc1N1CCCC1)C1CC(=O)N(Cc2ccccc2)C1 (stereo not drawn)	none (no result: Nrf2 inh, A549 viability, ELG1 repair inh)
O=C(Nc1cccc([N+](=O)[O-])c1)c1[nH]ncc1Cl	Nrf2 inh inconclusive, Nrf2 ARE act 5.01µM, ELG1 repair inh inconclusive
O=C1CC(c2ccccc2)Cc2[nH]c(=O)c(C(=O)Nc3cccc(F)c3)cc21 (stereo not drawn)	none (no result: Nrf2 inh, ELG1 repair inh)
Cc1ccc(/C=N/N(C)S(=O)(=O)c2ccc(C)cc2)cc1	Nrf2 inh 26µM
Cc1c(C(=O)NCc2ccc3c(c2)OCO3)oc2ccc(S(=O)(=O)N3CCCCC3)cc12	ELG1 repair inh inconclusive (no result: Nrf2 inh)
O=C(c1cccc(C(=O)N2CCN(c3ccccc3F)CC2)c1)N1CCN(c2ccccc2F)CC1	ELG1 repair inh 16µM
COc1ccc(Nc2nc(-c3sc(C)nc3C)cs2)cc1	none
COc1ccc(/C=N\NC(=O)c2cccc([N+](=O)[O-])c2)cc1Cn1cc([N+](=O)[O-])cn1	ELG1 repair inh 14.6µM (no result: IDH1 R132H inh, Nrf2 inh, A549 viability, Nrf2 ARE act)
Cc1ccc(OCCN2CCN(C(=O)CCC(=O)Nc3nnc(C)s3)CC2)cc1	none
CCOC(=O)/C(=N\Nc1ccc(OC)cc1)c1csc(Nc2ccccc2)n1	A549 viability inconclusive, ELG1 repair inh 16µM
COC(=O)[C@@]12CCCCN1[C@H](c1ccc(-c3ccc(F)cc3)c(OC)c1)[C@H]1C(=O)N(C)C(=O)[C@H]12	Nrf2 inh inconclusive, ELG1 repair inh 13µM
COc1ccc(-n2nnnc2S(=O)(=O)CC(=O)N2CCCCC2)cc1	Nrf2 inh 26µM, A549 viability inconclusive
N#Cc1c([N+](=O)[O-])cc([N+](=O)[O-])cc1S(=O)(=O)Cc1ccccc1	Nrf2 inh inconclusive, Nrf2 ARE act inconclusive, ELG1 repair inh 16µM
COc1ccc(Cl)cc1NC(=O)C1CCN(S(=O)(=O)c2ccc3c(c2)CCCN3C(=O)C2CCC2)CC1	none (no result: Nrf2 inh, ELG1 repair inh)
CSc1ncccc1C(=O)OCC(=O)N1CC2(C)CC1CC(C)(C)C2 (stereo not drawn)	none
O=C(c1ccccc1)c1ccc(N2CCOCC2)c(NC(=O)c2ccco2)c1	Nrf2 inh inconclusive, ELG1 repair inh 16µM
Cc1nn2c(NCc3ccccn3)cc(C(C)(C)C)nc2c1-c1ccccc1	Nrf2 inh inconclusive, ELG1 repair inh inconclusive
CCOc1ccc(C(=O)N2CCc3cc(OC)c(OC)cc3C2COc2ccc3c(C)cc(=O)oc3c2)cc1OCC (stereo not drawn)	none (no result: ELG1 repair inh)
